In PubChem BioAssay (Tox21):
Inconclusive results are not listed. A call without a number means that no potency is given here. Calls of active or inactive are those of the source. Calls follow the shape of the dose curve; as a rule, active = well fitted inhibition curve with a large enough effect in the repeat runs; inconclusive = weak or mixed curves; inactive = no such curve, though single readings can be large or run the other way.

target: Cytochrome P450 3A4 (Homo sapiens) (UniProt P08684); test: Cytochrome P450 Family 3 Subfamily A Member 4 (CYP3A4) small molecule antagonists: luciferase reporter qHTS assay (AID 1671201); conditions: P450-Glo CYP3A4 enzyme, luciferin luminescence, 1 h; series mostly up to 115 µM; also: nearly all actives have a fitted effect of over 50% in size
Text: National Center for Advancing Translational Sciences [NCATS]
U.S. Environmental Protection Agency [EPA]
National Institutes of Environmental Health Sciences [NIEHS]
National Toxicology Program [NTP]
U.S. Food and Drug Administration [FDA]
Cytochrome P450 (CYP) enzymes are membrane-bound hemeproteins that play a key role in metabolism of drugs and xenobiotics. Evaluation of the effect of chemicals on CYP isozymes is useful to minimize the adverse drug reactions and toxicities in drug development process. Tox21 chemicals were tested for their effect on CYP enzyme activities by using P450-Glo (TM) screening systems (Promega Corporation, Madison, WI). These systems provide a luminescent method containing proluciferin substrates and are converted to luciferin products by CYP isozymes. The luciferin products formed are detected with a luciferin detection reagent, and the amount of light produced is proportional to CYP activity. P450-Glo (TM) CYP3A4 screening system (Catalog. No. V9910) was used to detect the compounds that interfere in CYP3A4 activity. The positive control compound used for CYP3A4 assay is ketoconazole (Sigma-Aldrich, St. Louis, MO).
Tox21 Assay Protocol Summary:
Two ul of enzyme-substrate mix was dispensed into medium binding white/solid 1536-well plates (Greiner Bio-One North America Inc., Monroe, NC) using a BioRaptr Flying Reagent Dispenser (FRD, Beckman Coulter, Brea, CA). Compounds dissolved in DMSO and positive control (ketoconazole) were transferred to the assay plates at 23 nl using a Pintool station (Wako, San Diego, CA). The assay plates were incubated at room temperature for 10 min. Then 2 ul of NADPH regeneration solution was added to each well of the assay plates using an FRD and incubated at room temperature for 1 h. The reaction was stopped by adding 4 ul of detection reagent using an FRD and after 20 min incubation at room temperature the luminescence signal was measured using a ViewLux plate reader (Perkin Elmer, Shelton, CT). Data were expressed as relative luminescence units.
Potency is read from the fitted curve at half-maximal effect.

Cytochrome P450 3A4 (Homo sapiens), sequence (P08684 whole entry, looked up): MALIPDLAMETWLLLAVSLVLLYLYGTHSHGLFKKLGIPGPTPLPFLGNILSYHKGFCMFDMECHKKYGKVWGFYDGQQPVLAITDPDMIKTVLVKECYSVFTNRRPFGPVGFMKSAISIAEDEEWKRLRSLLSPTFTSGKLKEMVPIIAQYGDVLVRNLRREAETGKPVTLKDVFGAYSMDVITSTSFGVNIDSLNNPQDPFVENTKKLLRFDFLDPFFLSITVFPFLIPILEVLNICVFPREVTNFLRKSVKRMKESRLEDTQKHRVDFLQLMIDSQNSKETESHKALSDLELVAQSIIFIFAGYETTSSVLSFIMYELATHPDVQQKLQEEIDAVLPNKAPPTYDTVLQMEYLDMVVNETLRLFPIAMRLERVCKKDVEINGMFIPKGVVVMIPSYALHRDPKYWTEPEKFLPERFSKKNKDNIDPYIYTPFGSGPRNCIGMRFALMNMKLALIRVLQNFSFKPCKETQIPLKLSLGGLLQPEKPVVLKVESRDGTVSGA

**Q.** How did the Potency turn out when `CCCCC(CC)CNCC(CC)CCCC` (stereo not given) was run?
**A.** inactive

**Q.** For `Cc1nccn1-c1ccc(Sc2cccc(C3(C(N)=O)CCOCC3)c2)cc1`, which Potency is on record?
**A.** 7.96 µM (active)

**Q.** `CCCC1C(CC)=CC(CC)=CN1c1ccccc1` (stereo not given) was tested. Which Potency did it give?
**A.** 31.7 µM (active)

**Q.** With `CCC(=O)Oc1ccc(/C(CC)=C(\CC)c2ccc(OC(=O)CC)cc2)cc1` as the compound, how does the Potency read?
**A.** inactive

**Q.** With `NCC1CCCC(CN)C1` (stereo not given) as the compound, how does the Potency read?
**A.** inactive

**Q.** How did the Potency turn out when `CCCCN(CCCC)C(=S)SSC(=S)N(CCCC)CCCC` was run?
**A.** 5.58 µM (active)

**Q.** `CC(COc1ccc(C(C)(C)C)cc1)OS(=O)OCCCl` (stereo not given) was tested. Which Potency did it give?
**A.** inactive

**Q.** `O=S(=O)(c1ccccc1)c1ccc(Cl)cc1` was tested. Which Potency did it give?
**A.** inactive

**Q.** `CC1=NN(c2ccc(C(=O)O)cc2)C(=O)C1` was tested. Which Potency did it give?
**A.** inactive

**Q.** With `C=CC(=C)CCCC(C)(C)OC(C)=O` as the compound, how does the Potency read?
**A.** inactive

**Q.** Which Potency does the source give for `CCCc1c(OCCCOc2ccc(OCC(=O)O)cc2)ccc(C(C)=O)c1O` here?
**A.** inactive

**Q.** `CCCC(=O)O[C@]1(C(=O)COC(=O)CC)CC[C@H]2[C@@H]3CCC4=CC(=O)CC[C@]4(C)[C@H]3[C@@H](O)C[C@@]21C` was tested. Which activity change, negative = inhibition did it give?
**A.** 1.97% [at 23.6 µM] (inactive)

**Q.** Which Potency does the source give for `O=C(Nc1ccc([N+](=O)[O-])cc1)Nc1ccc([N+](=O)[O-])cc1` here?
**A.** inactive

**Q.** With `CCCCCCCCCCCC(=O)[O][Sn]([CH2]CCC)([CH2]CCC)[O]C(=O)CCCCCCCCCCC` as the compound, how does the Potency read?
**A.** inactive

**Q.** With `CC(C)=CC=O` as the compound, how does the Potency read?
**A.** inactive

**Q.** For `CCOC(=O)N1CCC(n2c(=O)[nH]c3cc(Cl)ccc32)CC1`, which Potency is on record?
**A.** inactive

**Q.** `ON(Cc1ccccc1)Cc1ccccc1` was tested. Which Potency did it give?
**A.** 10 µM (active)

**Q.** Which Potency does the source give for `Fc1ccccc1[C@@H](F)COC1CCC(Nc2ncnc3[nH]ncc23)CC1` (stereo not given in full) here?
**A.** inactive

**Q.** With `O=C(O)c1c(O)c(-c2ccccc2)nc2ccccc12` as the compound, how does the Potency read?
**A.** inactive

**Q.** For `CCC(=O)OC/C=C/c1ccccc1`, which Potency is on record?
**A.** inactive

**Q.** With `CC1=CC(=O)CC(C)(C)C1(O)/C=C/C(C)=C\C(=O)O` (stereo not given) as the compound, how does the Potency read?
**A.** inactive

**Q.** Which Potency does the source give for `CCCCOC(=O)CCS` here?
**A.** inactive

**Q.** Which Potency does the source give for `C[N+](C)(C)CCOC(N)=O` here?
**A.** inactive

**Q.** `CCCOCCOCCO` was tested. Which Potency did it give?
**A.** inactive

**Q.** How did the Potency turn out when `CO/N=C1\CN(c2nc3c(cc2F)c(=O)c(C(=O)O)cn3C2CC2)CC1CN` (stereo not given) was run?
**A.** inactive

**Q.** For `c1cc[c]([Bi]([c]2ccccc2)[c]2ccccc2)cc1`, which Potency is on record?
**A.** 2.24 µM (active)

**Q.** With `NC(=O)N(O)[C@@H]1C=C[C@H](Oc2cccc(Oc3ccc(F)cc3)c2)C1` as the compound, how does the Potency read?
**A.** 0.894 µM (active)

**Q.** `COC(OC)(C(=O)c1ccccc1)c1ccccc1` was tested. Which Potency did it give?
**A.** inactive

**Q.** `CC(Cl)C(Cl)Cl` (stereo not given) was tested. Which Potency did it give?
**A.** inactive

**Q.** Which Potency does the source give for `Nc1ccc(C(=O)OCCCOC(=O)c2ccc(N)cc2)cc1` here?
**A.** 2.24 µM (active)

**Q.** How did the Potency turn out when `NC(=O)Cn1c(=O)cc(CCN2CCN(c3nccc4sccc34)CC2)c2ccc(F)cc21` was run?
**A.** 5.64 µM (active)

**Q.** For `COC(=O)c1cc(Cl)ccc1NS(=O)(=O)C(F)(F)F`, which Potency is on record?
**A.** inactive

**Q.** For `CCC(C(=O)OCCOCCN(CC)CC)c1ccccc1` (stereo not given), which Potency is on record?
**A.** inactive

**Q.** For `CN1CCN(c2c(F)cc3c(=O)c(C(=O)O)cn4c3c2OCN4C)CC1`, which activity change, negative = inhibition is on record?
**A.** 3.15% [at 23.6 µM] (inactive)

**Q.** `Cc1nc2ccccc2s1` was tested. Which Potency did it give?
**A.** inactive

**Q.** How did the Potency turn out when `C=CC(C)(O)CCCC(C)CCCC(C)CCCC(C)C` (stereo not given) was run?
**A.** inactive

**Q.** For `CCOC(=O)C(C)Oc1ccc(Oc2nc3ccc(Cl)cc3o2)cc1` (stereo not given), which Potency is on record?
**A.** inactive

**Q.** For `CC(=O)Oc1ccc2c(c1)CC[C@@H]1[C@@H]2CC[C@]2(C)[C@@H](O)CC[C@@H]12`, which Potency is on record?
**A.** inactive

**Q.** With `CC(C)CCCCCOC(=O)CCCCC(=O)OCCCCCC(C)C` as the compound, how does the Potency read?
**A.** 35.6 µM (active)

**Q.** For `Cc1ccc(S)cc1`, which Potency is on record?
**A.** inactive
